PubChem BioAssay
Calls of active or inactive are those of the source.

What was measured:
[1] = biological target: Albumin (Bos taurus) (UniProt P02769); test: compounds binding labelled BSA control protein – biochemical, small-molecule microarray, Alexa647 label, 635/667 nm fluorescence, artefact control for SMM control protein annotation, profiling panel (AID 1118); conditions: BSA-A647 binding, fluorescence 635 nm, higher = more signal;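 further: score merges 667 nm emission intensity and signal-to-noise per printed compound spot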
[2] = probe aXIP binding to arrayed compounds – biochemical, NeuroSMM set, 635/667 nm fluorescence, primary screen (AID 1119); conditions: small-molecule microarray, higher = more signal, called active from +8 up or from −8 down;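 further: probe is the protein aXip251-270 applied at 1 µg/mL to compound-printed slides; binding of probe to printed compounds measured as 667 nm fluorescence plus signal to noise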
[3] = probe aNOTCH3 binding on compound microarray – biochemical, small-molecule microarray, 635/667 nm fluorescence, primary screen (AID 1120); conditions: higher = more signal;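 further: probe is a biotin-tagged antibody raised against NOTCH3 rather than NOTCH3 protein; score merges spot fluorescence near 667 nm with spot signal to noise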
[4] = probe aNOTCH2 binding on compound microarray – biochemical, small-molecule microarray, 635/667 nm fluorescence, primary screen (AID 1121); conditions: higher = more signal;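 further: score merges feature fluorescence read at 667 nm with its signal to noise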
[5] = biological target: Carbonic anhydrase 2 (Homo sapiens) (UniProt P00918); test: compounds binding carbonic anhydrase 2 – biochemical, small-molecule microarray, Alexa647-labelled CAII, profiling panel (AID 1122); conditions: CAII-A647 binding fluorescence, higher = more signal
[6] = COS7 lysate on small-molecule microarray, probe aHis, 635 nm (AID 1123); conditions: COS7 cell lysate, fluorescence, higher = more signal;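 further: z-score combines 667nm fluorescence intensity with signal-to-noise per printed compound spot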
[7] = probe aLAP1 signal on lysate-treated microarray – cell lysate, small-molecule microarray, COS7 lysate, primary screen (AID 1124); conditions: probe aLAP1, fluorescence, higher = more signal;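 further: lysate comes from COS7 cells expressing LAP1 and is applied at 0.3 µg/mL; score merges spot fluorescence near 667 nm with signal-to-noise over triplicate slides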
[8] = system: Sam68 (KHDRBS1); test: compounds binding KHDRBS1 protein – biochemical, small-molecule microarray, 635 nm fluorescence, primary screen (AID 1125); conditions: higher = more signal;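 further: score merges 667 nm channel intensity with signal to noise over triplicate slides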
[9] = system: Chordin-like protein 2 (CHRDL2); test: compounds binding chordin-like 2 – biochemical, small-molecule microarray, 635 nm fluorescence, primary screen (AID 1126); conditions: fluorescence 635 nm, higher = more signal;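 further: printed compound slides probed with Chrdl2 protein at 4 µg/mL for 1 h at 4 C; score merges 667 nm emission intensity with signal to noise over three replicate slides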
[10] = biological target: Concanavalin-A (Canavalia ensiformis) (UniProt P02866); test: compounds binding concanavalin A lectin – biochemical, small-molecule microarray, Alexa647 label, 635 nm, artefact control for SMM control protein annotation, primary screen (AID 1127); conditions: ConA-A647 binding fluorescence, higher = more signal;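 further: z combines 667 nm emission intensity with signal-to-noise across three replicate slides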
[11] = compounds binding Alexa647 anti-His antibody – biochemical, small-molecule microarray, 635 nm fluorescence, artefact control for SMM control protein annotation, primary screen (AID 1128); conditions: higher = more signal;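 further: score merges feature fluorescence with signal-to-noise for each printed compound spot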
[12] = system: Human papillomavirus type 1a E7 protein (residues 1-88); test: HPV1a E7 small-molecule binders, primary screen, biochemical, small-molecule microarray, residues 1-88, 635 nm (AID 1129); conditions: small-molecule microarray binding, fluorescence 635 nm; higher = more signal
[13] = biological target: Focal adhesion kinase 1 (Homo sapiens) (UniProt Q05397); test: PTK2 protein binding on printed compound slides – biochemical, small-molecule microarray, 635/667 nm fluorescence, BSA, DTT, primary screen (AID 1130); conditions: 635 nm fluorescence, higher = more signal;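 further: composite of spot emission at 667 nm and signal to noise over triplicate slides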
[14] = system: Fibrinogen (Alexa647-labelled); test: Alexa647-fibrinogen binding to printed small molecules – biochemical, small-molecule microarray, 635/667 nm fluorescence, artefact control for SMM control-protein annotation, profiling panel (AID 1131); conditions: fibrinogen-A647 binding fluorescence, higher = more signal;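 further: z-score merges 667 nm fluorescence with per-spot signal-to-noise over triplicate slides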
[15] = biological target: Follistatin (Homo sapiens) (UniProt P19883); test: FST protein binding to printed compounds – biochemical, small-molecule microarray, 635/667 nm fluorescence, primary screen (AID 1132); conditions: 635 nm fluorescence, higher = more signal
[16] = biological target: Fibroblast growth factor 2 (Homo sapiens) (UniProt P09038); test: basic fibroblast growth factor binding to printed compounds – biochemical, small-molecule microarray, 635/667 nm fluorescence, primary screen (AID 1133); conditions: FGF2, fluorescence 635/667, higher = more signal
[17] = JC-1 mitochondrial potential readout, lung cancer cells – cell-based, A549, JC-1 fluorescence, basal, 24 h, 100 nL, profiling panel (AID 1138); conditions: higher = more signal;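 further: A549 lung adenocarcinoma cells under basal conditions with no added stimulus; test concentration not given here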
[18] = system: Lefty1; test: Lefty1 protein binding to printed compounds – biochemical, small-molecule microarray, 635/667 nm fluorescence, primary screen (AID 1139); conditions: fluorescence 635/667, higher = more signal
[19] = system: wheat germ agglutinin (Triticum aestivum), Alexa647-labelled; test: Alexa647-WGA lectin binding to printed small molecules – biochemical, small-molecule microarray, 635/667 nm fluorescence, artefact control for SMM control-protein annotation, profiling panel (AID 1140); conditions: WGA-A647 binding, 635 nm fluorescence, higher = more signal;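 further: score merges 667 nm feature emission with signal to noise over triplicate slides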
[20] = biological target: Luciferin 4-monooxygenase (Photinus pyralis) (UniProt P08659); test: inhibition of purified Photinus pyralis luciferase – biochemical, luminescence, purified enzyme, 2006 set, primary screen (AID 1141); conditions: purified firefly luciferase, SteadyGlo luminescence, 30 min; higher = more signal, called active from +8 up or from −8 down;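 further: cell-free assay with purified firefly luciferase at 100 ng per well in PBS; test concentration not given here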
Sequence of Luciferin 4-monooxygenase (Photinus pyralis) (P08659 whole entry, looked up): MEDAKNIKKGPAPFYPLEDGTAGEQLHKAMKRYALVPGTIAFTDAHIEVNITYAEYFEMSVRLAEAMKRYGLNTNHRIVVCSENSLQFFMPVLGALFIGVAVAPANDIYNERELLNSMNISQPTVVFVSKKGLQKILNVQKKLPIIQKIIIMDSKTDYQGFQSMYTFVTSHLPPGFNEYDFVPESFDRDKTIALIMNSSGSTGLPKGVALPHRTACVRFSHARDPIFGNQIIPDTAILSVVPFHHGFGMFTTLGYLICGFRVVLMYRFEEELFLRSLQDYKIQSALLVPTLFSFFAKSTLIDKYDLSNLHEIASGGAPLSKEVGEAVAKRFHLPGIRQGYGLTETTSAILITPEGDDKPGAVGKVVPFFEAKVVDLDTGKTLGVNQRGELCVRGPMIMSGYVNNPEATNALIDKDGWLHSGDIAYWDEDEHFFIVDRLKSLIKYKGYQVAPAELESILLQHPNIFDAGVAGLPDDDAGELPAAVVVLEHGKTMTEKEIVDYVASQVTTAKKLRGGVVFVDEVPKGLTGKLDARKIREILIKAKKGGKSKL

Sequence of Follistatin (Homo sapiens) (P19883 whole entry, looked up): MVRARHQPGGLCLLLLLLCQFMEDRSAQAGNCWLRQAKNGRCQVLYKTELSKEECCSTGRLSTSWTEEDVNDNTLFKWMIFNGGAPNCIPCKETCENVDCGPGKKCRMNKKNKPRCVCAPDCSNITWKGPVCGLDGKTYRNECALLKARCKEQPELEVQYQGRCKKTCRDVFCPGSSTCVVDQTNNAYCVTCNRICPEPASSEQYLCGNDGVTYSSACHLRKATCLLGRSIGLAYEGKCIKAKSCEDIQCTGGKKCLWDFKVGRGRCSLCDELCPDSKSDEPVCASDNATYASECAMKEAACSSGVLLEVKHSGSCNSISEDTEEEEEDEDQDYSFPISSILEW
Sequence of Fibroblast growth factor 2 (Homo sapiens) (P09038 whole entry, looked up): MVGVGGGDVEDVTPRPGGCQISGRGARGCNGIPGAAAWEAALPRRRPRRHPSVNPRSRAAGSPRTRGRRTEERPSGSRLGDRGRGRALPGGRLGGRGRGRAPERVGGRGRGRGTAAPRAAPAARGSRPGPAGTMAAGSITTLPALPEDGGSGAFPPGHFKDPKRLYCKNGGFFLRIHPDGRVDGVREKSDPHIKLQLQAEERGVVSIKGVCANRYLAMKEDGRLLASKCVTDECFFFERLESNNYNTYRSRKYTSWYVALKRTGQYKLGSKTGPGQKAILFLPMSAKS
Sequence of Concanavalin-A (Canavalia ensiformis) (P02866 whole entry, looked up): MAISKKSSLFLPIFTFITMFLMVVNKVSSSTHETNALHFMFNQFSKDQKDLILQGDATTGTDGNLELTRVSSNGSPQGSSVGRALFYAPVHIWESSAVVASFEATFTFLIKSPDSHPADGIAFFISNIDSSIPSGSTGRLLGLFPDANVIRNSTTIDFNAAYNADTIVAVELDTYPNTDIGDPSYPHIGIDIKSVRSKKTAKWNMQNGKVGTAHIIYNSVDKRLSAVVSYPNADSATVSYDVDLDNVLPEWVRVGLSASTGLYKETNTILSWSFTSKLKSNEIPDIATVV
Sequence of Albumin (Bos taurus) (P02769 whole entry, looked up): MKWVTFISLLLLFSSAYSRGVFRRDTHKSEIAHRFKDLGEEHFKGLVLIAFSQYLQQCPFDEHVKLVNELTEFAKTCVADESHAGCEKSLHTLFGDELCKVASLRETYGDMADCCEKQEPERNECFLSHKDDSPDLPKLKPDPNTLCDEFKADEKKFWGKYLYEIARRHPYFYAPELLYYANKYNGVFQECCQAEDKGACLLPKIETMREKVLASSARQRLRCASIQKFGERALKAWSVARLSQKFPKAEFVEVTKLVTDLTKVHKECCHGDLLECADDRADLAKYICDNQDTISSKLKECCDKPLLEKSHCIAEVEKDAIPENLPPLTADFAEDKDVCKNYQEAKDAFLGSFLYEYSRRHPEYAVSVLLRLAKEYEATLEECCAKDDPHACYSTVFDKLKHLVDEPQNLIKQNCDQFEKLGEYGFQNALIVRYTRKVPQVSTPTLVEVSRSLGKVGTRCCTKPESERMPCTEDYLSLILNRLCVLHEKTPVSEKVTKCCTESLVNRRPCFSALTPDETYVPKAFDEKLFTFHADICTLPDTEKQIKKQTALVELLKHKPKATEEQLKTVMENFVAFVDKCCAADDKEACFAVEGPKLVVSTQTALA
Sequence of Focal adhesion kinase 1 (Homo sapiens) (Q05397 whole entry, looked up): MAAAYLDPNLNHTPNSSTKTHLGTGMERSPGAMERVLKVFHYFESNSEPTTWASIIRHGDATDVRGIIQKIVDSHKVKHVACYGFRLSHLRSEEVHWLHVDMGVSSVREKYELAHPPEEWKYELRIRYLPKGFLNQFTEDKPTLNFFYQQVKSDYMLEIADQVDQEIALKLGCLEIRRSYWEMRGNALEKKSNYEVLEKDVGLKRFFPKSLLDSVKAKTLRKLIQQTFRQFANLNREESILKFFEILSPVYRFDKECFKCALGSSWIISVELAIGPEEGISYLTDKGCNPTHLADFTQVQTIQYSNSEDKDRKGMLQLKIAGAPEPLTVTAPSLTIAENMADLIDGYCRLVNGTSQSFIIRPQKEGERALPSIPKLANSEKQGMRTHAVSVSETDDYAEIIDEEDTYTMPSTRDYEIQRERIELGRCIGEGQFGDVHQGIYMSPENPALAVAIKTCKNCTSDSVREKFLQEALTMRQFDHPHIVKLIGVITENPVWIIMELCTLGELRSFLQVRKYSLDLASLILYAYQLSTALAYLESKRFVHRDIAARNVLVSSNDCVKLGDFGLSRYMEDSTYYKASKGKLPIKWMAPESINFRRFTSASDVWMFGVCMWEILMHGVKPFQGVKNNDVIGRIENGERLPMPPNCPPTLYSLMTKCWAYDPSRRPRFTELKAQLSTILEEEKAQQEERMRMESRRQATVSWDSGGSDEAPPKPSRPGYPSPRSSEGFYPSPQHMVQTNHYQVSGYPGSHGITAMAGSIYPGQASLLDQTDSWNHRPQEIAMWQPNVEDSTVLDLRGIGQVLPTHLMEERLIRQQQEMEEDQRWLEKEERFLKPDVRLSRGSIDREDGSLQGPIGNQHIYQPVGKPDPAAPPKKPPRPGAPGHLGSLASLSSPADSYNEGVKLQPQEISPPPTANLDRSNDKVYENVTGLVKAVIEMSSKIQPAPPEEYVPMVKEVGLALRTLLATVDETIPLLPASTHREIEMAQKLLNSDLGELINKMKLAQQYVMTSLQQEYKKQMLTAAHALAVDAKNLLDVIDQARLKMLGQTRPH

Row | SMILES | composite z-score [1] | composite Z-score [2] | composite z-score [3] | composite z-score [4] | composite z-score [5] | composite z-score [6] | composite z-score [7] | composite z-score [8] | composite z-score [9] | composite z-score [10] | composite z-score [11] | composite z-score [12] | composite z-score [13] | composite z-score [14] | composite z-score [15] | composite z-score [16] | z-score [17] | composite z-score [18] | composite z-score [19] | z-score [20]
1 | O=C1OCCC=C[C@H]2OC34C=CCN(c5ccc(Cl)cc5)C(=O)[C@H]3N(CCCO)C(=O)[C@@H]4C12 (stereo not given in full) | -0.989 | -0.118 (inactive) | -0.237 | -0.186 | 0.268 | -0.714 | 0.27 | -1.21 | -0.406 | -0.295 | -0.598 | -1.88 | -0.22 | -0.867 | -0.0633 | -0.584 | 0.0491 | 0.196 | -0.0198 | -0.352 (inactive)
2 | COc1ccc(CCNC(=O)[C@@]2(C)c3ccccc3C(=O)N(c3ccc(C)cn3)[C@H]2c2ccc(CO)cc2)cc1 | -0.252 | -0.133 (inactive) | -0.365 | -0.0956 | 0.793 | -0.335 | 0.165 | 0.243 | -1.02 | -0.699 | -0.463 | -0.0172 | -0.284 | -1.95 | -0.298 | -1.09 | 0.14 | -0.601 | -0.902 | 1.14 (inactive)
3 | CC(C)NC(=O)[C@@H]1c2ccccc2C(=O)N(C(C)C)[C@H]1c1ccc(CO)cc1 | -0.163 | -0.174 (inactive) | -0.215 | -0.179 | 0.644 | 2.97 | 0.338 | 0.637 | -1.38 | 0.185 | -1.51 | -0.0425 | 0.459 | -0.782 | -0.681 | -0.963 | 1.58 | -0.936 | -0.608 | -0.784 (inactive)
4 | COCC(=C=CC[C@H](O)c1ccccc1OCCO)CCO | 0.003 | -0.325 (inactive) | -0.0048 | -0.0475 | 0.774 | 0.969 | 0.162 | 0.853 | -0.546 | 0.298 | -0.69 | 0.268 | 0.432 | 0.869 | 0.992 | 1.11 | 0.417 | 1.15 | 1.14 | 0.109 (inactive)
5 | O=C1C2C=CC(C(O)c3cc(C(F)(F)F)cc(C(F)(F)F)c3)N(Nc3ccccc3)C2C(=O)N1c1ccccc1 (stereo not given) | -0.0814 | 0.837 (inactive) | 0.0435 | -0.101 | 0.723 | 2.51 | -0.233 | 1.04 | -0.357 | -0.236 | 0.692 | 1.27 | 0.838 | 0.462 | 0.0145 | -0.601 | -0.424 | 0.192 | 0.173 | -1.47 (inactive)
